Results published in PubChem BioAssay AID686979 (National Center for Advancing Translational Sciences (NCATS), 2013).
About 50,000 (12%) of roughly 420,000 compounds were called active. Not shown: some 26% with an inconclusive outcome. The call rests on the fitted dose curve; in most records, active means well fitted inhibition curve with a large enough effect; inconclusive means small, poorly fitted or top-dose-only effect; inactive means flat fitted curve, though single readings scatter. What follows is part of a selection rich in actives, with near analogues and random picks from the rest. Where a call stands in place of a potency, no number is given.
Potency means the concentration at half of the fitted maximal effect.

Test: qHTS for Inhibitors of human tyrosyl-DNA phosphodiesterase 1 (TDP1): qHTS in cells in presence of CPT; further: nearly all actives have a fitted effect of over 55% in size
Settings: chicken DT40 Tdp1-/-;hTDP1 cells + 20 nM CPT, ATP luminescence, 48 h; series mostly up to 46.2 µM
Method in brief: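 Cell growth measured by CellTiter-Glo luminescence after a minimum 48 h, 37 C compound exposure with 20 nM CPT in Tdp1-knockout DT40 cells stably expressing hTDP1, seeded 400/well; qHTS titration format.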
With COc1ccccc1C(C)NC(=O)Cc1ccsc1 (stereo not drawn) the Potency was “inactive”.
With CN(C)Cc1c(C(=O)N/N=C/c2ccccc2OCc2ccc(F)cc2)nnn1-c1nonc1N the Potency was “inactive”.
With COc1cc2c(cc1OC)C(c1ccccc1Br)NC(=O)C2 (stereo not drawn) the Potency was “inactive”.
In the case of CCCCNC(=O)CSc1nc2cc3c(cc2c(=O)n1CCCCCC(=O)NCc1ccc2c(c1)OCO2)OCO3, the Potency is reported as “inactive”.
With CC(=O)NC(=S)Nc1ccc(NC(=S)NC(=O)c2ccc([N+](=O)[O-])cc2)cc1 the Potency was “inactive”.
In the case of COc1ccc(CNC(=O)C2CCN(C(=O)c3ccco3)CC2)cc1, the Potency is reported as “inactive”.
With CCn1ncc(CNC(=O)C2(C)CC2(Br)Br)c1C (stereo not drawn) the Potency was “inactive”.
With O=C(CCNC(=O)C1CCN(S(=O)(=O)c2ccccc2)CC1)NC1CC1 the Potency was “inactive”.
With Cc1ccccc1OCC(=O)Nc1ccc(N2CCN(C(=O)C(C)C)CC2)c(Cl)c1 the Potency was 13 µM (active).
With Cc1ccc(C)c(NC(=O)C2CCCN2C(=O)OC(C)(C)C)c1 (stereo not drawn) the Potency was “inactive”.
For O=C(NCc1ccc2c(c1)OCO2)c1cc([N+](=O)[O-])ccc1N1CCOCC1, the Potency was 3.26 µM (active).
In the case of CCOC(=O)c1c(NC(=O)/C(C#N)=C/c2ccccc2)sc2c1CCC2, the Potency is reported as “inactive”.
For CC1CCCN(S(=O)(=O)c2ccc(C(=O)Nc3nnc(-c4ccncc4)o3)cc2)C1 (stereo not drawn), the Potency was 11.6 µM (active).
For Cn1nc(-c2ccccc2)c(CSc2cccc(Cl)c2)c1Cl, the Potency was 16.4 µM (active).
For O=C(Nn1cc(C(=O)N2CCN(c3ccccc3F)CC2)c2ccccc2c1=O)c1cnccn1, the Potency was 14.6 µM (active).
For O=C(c1cc(COc2cccc(C(F)(F)F)c2)on1)N1CCSCC1, the Potency was “inactive”.
For C/C(=N/NC(=O)CC(=O)N/N=C(\C)c1ccc([N+](=O)[O-])cc1)c1ccc([N+](=O)[O-])cc1, the Potency was “inactive”.
In the case of Cc1ccccc1N1CCN(C2CCCN(C(=O)c3ocnc3C)C2)CC1 (stereo not drawn), the Potency is reported as “inactive”.
In the case of CS(=O)(=O)c1cccc(-c2ccc3nncn3c2)c1, the Potency is reported as “inactive”.
In the case of O=C(Nc1ncc([N+](=O)[O-])s1)C1COc2ccccc2O1 (stereo not drawn), the Potency is reported as 14.6 µM (active).
For COc1cccc2cc(-c3nc(Cl)c4c5c(sc4n3)CC(C)CC5)c(=O)oc12 (stereo not drawn), the Potency was “inactive”.
In the case of COc1ccc(N(CC(=O)NC2CCCC2)C(=O)CS(=O)CC(=O)Nc2ccc3c(c2)OCO3)cc1 (stereo not drawn), the Potency is reported as “inactive”.
For C=CCNC(=O)c1ccc2c3n(nc2c1)-c1ccc(C)cc1CO3, the Potency was 20.6 µM (active).
For COc1ccc(S(=O)(=O)N2CCOCC2)cc1NC(=O)CSc1ncnc2ccccc12, the Potency was “inactive”.
With Cc1nc2ccccn2c(=O)c1NC(=O)c1c(F)cccc1F the Potency was “inactive”.
For CC(C)CN1CCNC(=O)C1CC(=O)N(C)CC1CCOCC1 (stereo not drawn), the Potency was “inactive”.
For COc1cccc(CNC(=O)c2nnn(CC(=O)Nc3cc(Cl)ccc3C)c2N)c1, the Potency was “inactive”.
In the case of Cc1cccc(C(=O)NNC(=O)c2cccc([N+](=O)[O-])c2)c1, the Potency is reported as “inactive”.
In the case of COC(=O)c1c(C)oc(C)c1S(=O)(=O)NCc1ccc(Cl)cc1, the Potency is reported as “inactive”.
In the case of CC(=O)Cc1nsc(NC(=O)c2ccc(Cl)cc2Cl)n1, the Potency is reported as “inactive”.
In the case of CC1(C)C2CC[C@]3(C)C(CC=C4[C@@H]5C[C@@](C)(CO)CC[C@]5(C(=O)O)CC[C@]43C)[C@@]2(C)CC[C@@H]1O (stereo partly drawn), the Potency is reported as “inactive”.
In the case of FC(F)(F)c1cccc(-c2cn[nH]c2C2CCCN(Cc3cccn3-c3ccccn3)C2)c1 (stereo not drawn), the activity change, negative = growth inhibition is reported as -7.96% [at 9.04 µM] (inactive).
For COCCCNCC(=O)Nc1sc(C)c(C)c1C(=O)OC, the Potency was “inactive”.
With CC(=O)c1cc(-c2ccccc2)n(CC(=O)NC2CCCCC2)c1C the Potency was “inactive”.
For O=C(O)CCn1c(Cc2ccccc2)nc2ccccc21, the Potency was “inactive”.
In the case of COc1ccc(OC)c(S(=O)(=O)Nc2c(C)nn(C)c2C)c1, the Potency is reported as “inactive”.
For CCOC(=O)C1=C(CN2CCc3ccccc32)NC(=O)NC1c1cc(C)ccc1C (stereo not drawn), the Potency was 17.8 µM (active).
For CCOC(=O)c1cc(-c2nnc(-c3cc(OC)c(OC)c(OC)c3)o2)c(C)nc1C, the Potency was 16.4 µM (active).
For O=C(CCCn1c(SCC(=O)c2ccccc2)nc2ccccc2c1=O)NCC1CCCO1 (stereo not drawn), the Potency was 16.4 µM (active).
With CC1CC1C(=O)OCC(=O)Nc1cccc(F)c1 (stereo not drawn) the Potency was “inactive”.
In the case of CC1(C(=O)Nc2cccc3cccnc23)CCN1C(=O)CCC1CCCC1 (stereo not drawn), the Potency is reported as 16.4 µM (active).
With COc1ccc(CCNC(=O)c2ccc3c(c2)sc2nc(-c4ccc(C)cc4)cn23)cc1OC the Potency was 6.51 µM (active).
In the case of C=CCn1c(P(C)(=O)O)nc2ccccc21, the Potency is reported as “inactive”.
For CNc1cc(-c2c(C)noc2C)ncn1, the Potency was 13 µM (active).
With CS(=O)(=O)N1CCc2cc(C(=O)Nc3ccccc3Br)ccc21 the Potency was “inactive”.
In the case of CC(C)CCN1CCN=C1N(C)C, the Potency is reported as “inactive”.
For CCN(CCCNC(=O)Cn1ncc2c([nH]c3ccccc32)c1=O)c1cccc(C)c1, the Potency was “inactive”.
With Cn1cc(CN2CCCCC2c2ccccn2)c(-c2ccc3c(c2)OCCO3)n1 (stereo not drawn) the Potency was “inactive”.
In the case of CC(C)(C)N1C(=O)c2c(C(=O)OCc3ccccc3)[nH]c(-c3ccccc3)c2C1=O, the Potency is reported as “inactive”.
In the case of N#Cc1cccc(OC(=O)c2ccc3c(=O)n4c(nc3c2)CCC4)c1, the Potency is reported as “inactive”.
For CCc1ccc(N(C(=O)c2csnn2)C(C(=O)NC2CCCCC2)c2cccnc2)cc1 (stereo not drawn), the Potency was “inactive”.
With O=C(OC12CC3CC(CC(C3)C1)C2)c1ccc(NCc2cc(O)ccc2O)cc1 the Potency was 2.06 µM (active).
In the case of Cc1ccc(C)c(NC(=O)COC(=O)c2nn(C)c(=O)c3ccccc23)c1, the Potency is reported as “inactive”.
For O=C(Nc1ccc2c(c1)OCCO2)C1CCCC1, the Potency was “inactive”.
For O=C(OCC(=O)N1CCc2ccccc21)C1CCCN1S(=O)(=O)c1ccc(Cl)cc1 (stereo not drawn), the Potency was “inactive”.
In the case of Cc1ccc(-c2nc(C#N)c(NCCCn3ccnc3)o2)cc1, the Potency is reported as “inactive”.
For CCOC(=O)c1[nH]c(C)c(CCC(=O)NCc2ccccc2C)c1C, the Potency was “inactive”.
For COc1ccc(-c2onc(C)c2C)cc1S(=O)(=O)NCC1CCN(Cc2cccc(F)c2)CC1, the Potency was 20.6 µM (active).
For O=C(CN1C(=O)CCn2nc(-c3ccccc3)cc21)NCc1ccccc1, the Potency was “inactive”.
In the case of CCN1C[C@@H]2[C@@H]3C(=O)N(C)C(=O)[C@@H]3[C@](C)(C1=O)N2C(=O)c1ccccc1, the Potency is reported as “inactive”.
For COc1ccccc1-n1ccnc1SCC(=O)NC(C)(C)C, the Potency was “inactive”.
With COc1ccc(C(=O)NCCCN2CCOCC2)cc1Br the Potency was “inactive”.
In the case of S=c1[nH]nc(-c2cccnc2)n1/N=C/C(Cl)=C\c1ccccc1, the Potency is reported as 20.6 µM (active).
With COc1ccccc1CCNC(=O)c1cnccn1 the Potency was “inactive”.
For O=C(Nn1c(-c2ccc(Cl)cc2)nc2ccccc2c1=O)c1cccnc1Cl, the Potency was “inactive”.
In the case of CCC(C)[C@@H](C(=O)N1CCNCC1)n1cc(CCCCN)nn1 (stereo partly drawn), the Potency is reported as “inactive”.
With COc1ccc(-n2c(=O)[nH]c3cc(C(=O)NCCc4ccc(OC)c(OC)c4)ccc3c2=O)c(OC)c1 the Potency was “inactive”.
In the case of CC(C)C(NC(=O)c1c(F)cccc1F)C(=O)NCc1ccncc1 (stereo not drawn), the Potency is reported as “inactive”.
For COc1ccc(S(=O)(=O)N2CCN(C(=O)NC3CCCCC3)CC2)cc1, the Potency was “inactive”.
In the case of O=S1(=O)CC(N2CCSCC2)CN1Cc1cn(Cc2cccc(Cl)c2)nn1 (stereo not drawn), the Potency is reported as “inactive”.
In the case of CCc1c(C)nc(N)n2c(SCC(=O)NC3CCCCC3)nnc12, the Potency is reported as “inactive”.
For CCC(=O)NCCc1nc2ccccc2n1CC, the Potency was “inactive”.
For O=C(CCC1CCCC1)N=C1SC2CS(=O)(=O)CC2N1Cc1ccccc1 (stereo not drawn), the Potency was “inactive”.
With CCCc1[nH]nc2c1C(c1ccc(OC)c(Cn3nc(C)c(Br)c3C)c1)C(C#N)=C(N)O2 (stereo not drawn) the Potency was “inactive”.
In the case of COc1ccc(S(=O)(=O)N(C)C[C@@H]2Oc3ccc(NS(=O)(=O)c4cn(C)cn4)cc3C(=O)N([C@@H](C)CO)C[C@@H]2C)cc1, the Potency is reported as “inactive”.
With CCOC(=O)C1CCN(C(=O)COc2cc(C)c(Br)c(C)c2)CC1 the Potency was “inactive”.
With O=C(Nc1ccc(S(=O)(=O)N2CCCCC2)cc1)c1cnccn1 the Potency was “inactive”.
For Cc1cccc(N2CCN(c3c(CN4CCCC4)c(=O)oc4ccccc34)CC2)c1C, the Potency was “inactive”.
With O=C(Cn1nc(C(=O)O)c2ccccc2c1=O)Nc1ccc(F)cc1 the Potency was “inactive”.
With COc1ccc(NC(=S)N2CCCC(CO)C2)c(OC)c1 (stereo not drawn) the Potency was “inactive”.
With Cc1cc(C(=O)OCC(=O)NCc2ccco2)c(C)n1-c1ccccc1 the Potency was 2.31 µM (active).
With CCCC(c1nnnn1C(C)(C)C)N1CCN(Cc2ccccc2)CC1 (stereo not drawn) the Potency was “inactive”.
In the case of C/C(=N\NC(N)=S)c1cccnc1, the Potency is reported as “inactive”.
In the case of N#Cc1ccc(CSc2ncccn2)cc1, the Potency is reported as “inactive”.
For COCCNc1ccnc(-c2cccc(NS(C)(=O)=O)c2)n1, the Potency was “inactive”.
For Cc1nn(C(=O)c2c(F)cccc2F)c(C)c1S(=O)(=O)N1CCOCC1, the Potency was “inactive”.
In the case of CN(CCc1ccccc1)c1ccc([N+](=O)[O-])cn1, the Potency is reported as “inactive”.
For COc1ccccc1C(=O)COC(=O)COc1ccc(C#N)cc1, the Potency was “inactive”.
With CCc1c(O)nc(SCC(=O)N2CCCCC2)n(-c2ccccc2C)c1=O the Potency was “inactive”.
For COc1ccc(S(=O)(=O)N(C)CC(=O)NCCCN2CCOCC2)cc1Cl, the Potency was “inactive”.
For COc1cc2c(cc1OC)C(/C=C/c1ccco1)=NCC2, the Potency was 23.1 µM (active).
In the case of Cc1ccc2c(C)c(C(=O)N3CCN(c4ccncc4)CC3)oc2c1C, the Potency is reported as 23.1 µM (active).
With COc1ccccc1CNC(=O)C(=O)NCC(c1ccco1)S(=O)(=O)c1ccc(F)cc1 (stereo not drawn) the Potency was 20.6 µM (active).
In the case of Oc1ccc(Br)cc1C1C=C(c2ccc3c(c2)OCO3)NC(c2ccc(Cl)cc2)N1 (stereo not drawn), the Potency is reported as 7.08 µM (active).
In the case of O=C(COC(=O)c1ccc(F)cc1)NCCCc1ccccc1, the Potency is reported as “inactive”.
With Cc1ccc(C(=O)NC(=S)NCCN2CCOCC2)cc1 the Potency was “inactive”.
With CCCn1c(N)c(C(=O)CSc2nnc(Cc3cccs3)n2C2CC2)c(=O)[nH]c1=O the Potency was “inactive”.
With NC(=O)c1nnsc1-c1ccc(-c2snnc2C(N)=O)cc1 the Potency was “inactive”.
With C=CCOc1cccc(CNCc2cccnc2)c1 the Potency was “inactive”.
With Cc1nc2ccccc2nc1CC(O)(c1ccccc1)c1ccccc1 the Potency was “inactive”.
For CN1CN(C)c2ccc([N+](=O)[O-])c3cccc1c23, the Potency was “inactive”.
With COc1ccc(-c2nn(-c3ccccc3)cc2/C=C\C(=O)N2CCOCC2)cc1[N+](=O)[O-] the Potency was “inactive”.
With C[C@@H]1CN(Cc2ccc3c(c2)CN(Cc2ccc(Oc4ncccn4)cc2)CCO3)C[C@H](C)O1 the activity change, negative = growth inhibition was -11.8% [at 9.04 µM] (inactive).
